According to PubChem BioAssay:
Records with an inconclusive call do not appear. The source made the active and inactive calls. Cut-off read from the data, not from the text of the source, unless noted: active = inhibition above about 80%; inactive = the rest.

Assays:
[1] = growth inhibition, single agents and combos, LFS_MB_2R, cell-based, cisplatin combos, synergistic combos for chromothripsis tumors (AID 1671457); conditions: LFS_MB_2R medulloblastoma cells, stronger effect = higher value;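 note: cells exposed to compound for four days before readout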
[2] = UWB1.289_BRCA1 ovarian cancer growth, cell-based, BGB or cisplatin combinations (AID 1671459); conditions: UWB1.289 BRCA1 ovarian carcinoma, drug combinations, stronger effect = higher value
[3] = drug combination toxicity in non-malignant astrocytes – cell-based, BGB or cisplatin IC20 combos, cytotoxicity control for chromothriptic childhood tumor combination screen (AID 1671460); conditions: Human astrocytes, viability inhibition, drug combinations, at 0.5 µM, stronger effect = higher value;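 note: cells exposed to compounds for 96 hours before viability readout; 0% = vehicle and 100% = killing control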
[4] = rescue of PC12 cells from polyQ htt toxicity – LDH release (AID 1610); conditions: PC12 mutant huntingtin toxicity, final LDH at 4 uM, stronger effect = lower value
[5] = selective SMN2 exon splicing luciferase activators – cell-based, SMN2/SMN1 luciferase reporters (AID 1598; call rule not given here); conditions: SMN2 vs SMN1 luciferase splicing reporter cells, at 10 µM; SMN1 luciferase ratio: measured here: SMN1 luciferase reporter average; SMN2 luciferase ratio: measured here: SMN2 luciferase reporter average, stronger effect = higher value; SMN2/SMN1 luciferase ratio: stronger effect = higher value

In the case of `Cn1c(CCCC(=O)O)nc2cc(N(CCCl)CCCl)ccc21`, the inhibition ([1]; at 0.5 µM) is reported as -14.6% (inactive), the inhibition ([1]; measured here: combination with cisplatin, at 0.5 µM) is reported as -2.61% and the inhibition ([1]; measured here: combination with cisplatin, at 5 µM) is reported as -14.7%. The inhibition ([2]; BGB combination, concentration series, at 5 µM) was -2.78%, the inhibition ([2]; at 0.5 µM) was -6.91% (inactive) and the inhibition ([2]; cisplatin combination, concentration series, at 5 µM) was -6.97%. For the same compound, the inhibition [3] was -9.57% (inactive), the inhibition ([3]; measured here: combo with BGB IC20) was -2.95% and the inhibition ([3]; measured here: combo with cisplatin IC20) was -20%.

In the case of `O=c1c2ccccc2[se]n1-c1ccccc1`, the normalised LDH release [4] is reported as 0.64.

In the case of `CC[C@@]1(O)C(=O)OCc2c1cc1n(c2=O)Cc2cc3ccccc3nc2-1`, the SMN1 luciferase ratio [5] is reported as 0.16, the SMN2/SMN1 luciferase ratio [5] is reported as 1.74 (active) and the SMN2 luciferase ratio [5] is reported as 0.26.
